These results are taken from PubChem BioAssay (EPA / NIEHS).

The target in test [1] is Retinoic acid receptor RXR-alpha (Homo sapiens) (UniProt P19793). Kind of test: ATG_RXRa_TRANS: Attagene TRANS-FACTORIAL HepG2 Assay for human Retinoid X Receptor alpha (RXRa) (AID 2283012; active = hit-call score of the fitted dose curve at least 0.9, where 1 is the maximum). An outline of the steps: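 HepG2 cells transiently transfected with multiplexed GAL4-UAS reporter units and chimeric NR-GAL4 fusions, dosed 24 h. Reporter mRNA measured by RT-PCR, FAM labelling, HpaI digestion and capillary electrophoresis; gain-of-signal fitted relative to DMSO baseline.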

Read-out in test [2]: E-selectin (Homo sapiens) (UniProt P16581)
Kind of test: BSK_3C_Eselectin: BioMAP Diversity Plus: 3C Assay for Eselectin Biomarker Activity (AID 2283015).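 For outcome: cell surface E-selectin protein quantified by ELISA 24 h after dosing.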 The following applies: primary human endothelial cells (HUVEC); actives raise or lower the signal. The gist of the method: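 Human vascular endothelium from umbilical vein is exposed to test chemicals for 24 h. E-selectin levels are read by ELISA and compared with DMSO controls.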

Read-out in test [3]: Interleukin-1 alpha (IL1a), IL1A (gene 3552)
Kind of test: BSK_BE3C_IL1a: BioMAP Diversity Plus: BE3C Assay for Interleukin-1 alpha (IL1a) Biomarker Activity (AID 2283016). As to conditions: primary human bronchial epithelial cells; actives raise or lower the signal. An outline of the steps:
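Human primary bronchial epithelial cells (BE3C system) were dosed with compound and IL-1a measured by ELISA 24 h later. Activity was fitted bidirectionally against DMSO baseline; cytotoxicity was tracked in parallel cultures by SRB total-protein staining.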

Read-out in test [4]: Monocyte Chemoattractant Protein-1 (MCP1), CCL2 (gene 6347)
Kind of test: BSK_3C_MCP1: BioMAP Diversity Plus: 3C Assay for Monocyte Chemoattractant Protein-1 (MCP1) Biomarker Activity (AID 2283017). The following applies: primary human endothelial cells (HUVEC); actives raise or lower the signal. An outline of the steps: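 Endothelial cells from human umbilical vein are dosed with chemical, cultured 24 h, then assayed for MCP-1 by ELISA; both increases and decreases are modelled against DMSO controls.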

Read-out in test [5]: Monocyte Chemoattractant Protein-1 (MCP1), CCL2 (gene 6347)
Put plainly: BSK_4H_MCP1: BioMAP Diversity Plus: 4H Assay for Monocyte Chemoattractant Protein-1 (MCP1) Biomarker Activity (AID 2283018). The following applies: primary human endothelial cells (HUVEC); actives raise or lower the signal. An outline of the steps:
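Human umbilical vein endothelial cells (4H system) dosed with chemical; MCP-1 measured by ELISA 24 h after dosing. Bidirectional curve fitting against DMSO negative control as baseline; parallel SRB total-protein staining tracks overt cytotoxicity.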

Read-out in test [6]: Interleukin-8 (IL8), CXCL8 (gene 3576)
Put plainly: BSK_3C_IL8: BioMAP Diversity Plus: 3C Assay for Interleukin-8 (IL8) Biomarker Activity (AID 2283020). The following applies: primary human endothelial cells (HUVEC); actives raise or lower the signal. The gist of the method:
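Primary human umbilical vein endothelial cells (3C system) were exposed to test chemical for 24 h, then IL-8 was quantified by ELISA. Responses were fitted bidirectionally against DMSO vehicle as baseline.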

Read-out in test [7]: Monokine induced gamma interferon (MIG), CXCL9 (gene 4283)
Kind of test: BSK_3C_MIG: BioMAP Diversity Plus: 3C Assay for Monokine induced gamma interferon (MIG) Biomarker Activity (AID 2283021).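 For AC50: MIG protein level measured by immunoassay in the treated endothelial cultures.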 The following applies: primary human endothelial cells (HUVEC); actives raise or lower the signal. An outline of the steps: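 Primary human umbilical vein endothelial cells in the 3C system were exposed to chemical for 24 h, after which MIG was quantified by ELISA. Activity was fitted bidirectionally against DMSO as negative control and baseline.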

Test [8] concerns the target human Vitamin D Receptor (VDR), VDR (gene 7421) (UniProt P11473). Put plainly: ATG_VDR_TRANS: Attagene TRANS-FACTORIAL HepG2 Assay for human Vitamin D Receptor (VDR) (AID 2283022; active = hit-call score of the fitted dose curve at least 0.9, where 1 is the maximum). An outline of the steps:
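Fluorescence of labelled reporter cDNA fragments, resolved by capillary electrophoresis, gives mRNA induction after 24 h treatment of HepG2 cells carrying transfected Gal4-fusion reporter units. Activity is fitted in the positive direction with DMSO as baseline.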

The nature of test [9]: BSK_3C_SRB: Viability Assessment in the BioMAP Diversity Plus: 3C Assay (AID 2283023).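 Note: cells read 24 h after compound dosing; fitted both ways against DMSO so a hit may be signal rise or drop.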 As to conditions: primary human endothelial cells (HUVEC). The gist of the method:
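Cells were dosed with chemical, cultured 24 h, fixed with 10% TCA, stained with 0.1% SRB and read at 560 nm. Human umbilical vein endothelium was used; DMSO served as negative control and baseline.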

Read-out in test [10]: Matrix Metallopeptidase 1 (MMP1), MMP1 (gene 4312)
Kind of test: BSK_BE3C_MMP1: BioMAP Diversity Plus: BE3C Assay for Matrix Metallopeptidase 1 (MMP1) Biomarker Activity (AID 2283024). The following applies: primary human bronchial epithelial cells; actives raise or lower the signal. An outline of the steps: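 Primary human bronchial epithelial cells were dosed with test chemicals, and MMP1 levels were measured by ELISA 24 h later. Data were fitted bidirectionally against DMSO as the negative control and activity baseline.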

Test [11] in a line: BSK_3C_Vis: BioMAP Diversity Plus: 3C Assay for Morphology Visualization (AID 2283025).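 Note: fitted both ways so gain or loss versus DMSO counts.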 The following applies: primary human endothelial cells (HUVEC). An outline of the steps: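 Human umbilical vein endothelial cells in the 3C system were imaged by light microscopy 24 h after chemical dosing to record cell morphology. Activity was fitted bidirectionally against DMSO as negative control and baseline; the endpoint serves as a background control.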

Read-out in test [12]: Pselectin, SELP (gene 6403)
Kind of test: BSK_4H_Pselectin: BioMAP Diversity Plus: 4H Assay for Pselectin Biomarker Activity (AID 2283026). As to conditions: primary human endothelial cells (HUVEC); actives raise or lower the signal. The gist of the method: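 Primary human umbilical vein endothelial cells were exposed to test chemical for 24 h, then cell-surface P-selectin was quantified by ELISA. Activity was fitted bidirectionally against DMSO as negative control and baseline.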

The nature of test [13]: BSK_4H_SRB: Viability Assessment in the BioMAP Diversity Plus: 4H Assay (AID 2283027).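 For AC50: curves fitted both ways versus DMSO so AC50 may be loss or gain.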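 Note: cells exposed to compound for 24 h before staining.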 The following applies: primary human endothelial cells (HUVEC). An outline of the steps:
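Human umbilical vein endothelial cells were dosed with chemical and, after 24 h, fixed with 10% TCA, stained with 0.1% sulforhodamine B, and read at 560 nm to give total protein as a cytotoxicity measure. Bidirectional fitting relative to DMSO control.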

The nature of test [14]: BSK_BE3C_SRB: Viability Assessment in the BioMAP Diversity Plus: BE3C Assay (AID 2283028). The following applies: primary human bronchial epithelial cells. The gist of the method: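 Overt cytotoxicity was assessed as total protein in confluent human primary bronchial epithelial cultures 24 h after chemical addition, using 0.1% sulforhodamine B staining read at 560 nm.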

Read-out in test [15]: Thrombomodulin, THBD (gene 7056)
Put plainly: BSK_3C_Thrombomodulin: BioMAP Diversity Plus: 3C Assay for Thrombomodulin Biomarker Activity (AID 2283029). The following applies: primary human endothelial cells (HUVEC); actives raise or lower the signal. An outline of the steps:
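Primary human umbilical vein endothelial cells (3C system) were exposed to chemical for 24 h, then thrombomodulin levels were measured by ELISA. Activity was fitted bidirectionally against the DMSO negative control as baseline.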

Read-out in test [16]: Urokinase-type plasminogen activator receptor (uPAR), PLAUR (gene 5329)
Put plainly: BSK_4H_uPAR: BioMAP Diversity Plus: 4H Assay for Urokinase-type plasminogen activator receptor (uPAR) Biomarker Activity (AID 2283030). As to conditions: primary human endothelial cells (HUVEC); actives raise or lower the signal. The gist of the method:
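Chemicals are dosed onto human vascular endothelial primary cells (umbilical vein). After 24 h, uPAR is read by ELISA. Gain or loss of signal is fitted relative to DMSO.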

Read-out in test [17]: Vascular endothelial growth factor receptor 2 (Homo sapiens) (UniProt P35968)
Put plainly: BSK_4H_VEGFRII: BioMAP Diversity Plus: 4H Assay for Vascular endothelial growth factor receptor 2 (VEGFR2) Biomarker Activity (AID 2283031). The following applies: primary human endothelial cells (HUVEC); actives raise or lower the signal. The gist of the method:
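VEGFRII levels on human vascular endothelial primary cells were determined by ELISA at 24 hours post-dosing, with gain- or loss-of-signal fitted against DMSO controls.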

In test [18] the target is human Retinoid X Receptor beta (RXRb), RXRB (gene 6257) (UniProt P28702). Put plainly: ATG_RXRb_TRANS: Attagene TRANS-FACTORIAL HepG2 Assay for human Retinoid X Receptor beta (RXRb) (AID 2283013; active = hit-call score of the fitted dose curve at least 0.9, where 1 is the maximum). An outline of the steps:
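HepG2 cells transiently transfected with multiplexed reporter units driven by GAL4-UAS and exogenous chimeric NR-Gal4 proteins; treated 24 h. Reporter mRNA measured by RT-PCR, 6-FAM labelling and capillary electrophoresis; gain-of-signal fitted versus DMSO baseline.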

Read-out in test [19]: Human Leukocyte Antigen - DR isotype (HLADR), HLA-DRA (gene 3122)
Kind of test: BSK_3C_HLADR: BioMAP Diversity Plus: 3C Assay for Human Leukocyte Antigen - DR isotype (HLADR) Biomarker Activity (AID 2283019).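 Note: ELISA of cell-surface HLA-DR on HUVEC 24 h after dosing.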 As to conditions: primary human endothelial cells (HUVEC); actives raise or lower the signal. The gist of the method:
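Endothelial cells from human umbilical vein are treated with test chemical; after 24 h, HLA-DR levels are measured by ELISA. Data are fitted in both directions using DMSO as the baseline.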

The target in test [20] is human Thyroid Receptor alpha (THRa1), THRA (gene 7067) (UniProt P10827). Kind of test: ATG_THRa1_TRANS: Attagene TRANS-FACTORIAL HepG2 Assay for human Thyroid Receptor alpha (THRa1) (AID 2283014; active = hit-call score of the fitted dose curve at least 0.9, where 1 is the maximum). The gist of the method: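 First, HepG2 cells receive multiple GAL4-UAS reporter units and the chimeric receptor. They are then dosed for 24 h, after which RNA is reverse-transcribed, amplified, labelled, HpaI-cut and sized by capillary electrophoresis; gain relative to DMSO is scored.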

SMILES strings stand for the structures. Where “and” joins values, the source holds several entries; their conditions need not be identical. Identical values can stand only once. Results filed as inconclusive are left out. Calls of active or inactive are those of the source. Rule for the calls, unless noted: active = hit-call score of the fitted dose curve at least 0.9, where 1 is the maximum; inactive = score below 0.9.

Sequence of human Retinoid X Receptor beta (RXRb), RXRB (gene 6257) (P28702 whole entry, looked up, the tested form may be a part): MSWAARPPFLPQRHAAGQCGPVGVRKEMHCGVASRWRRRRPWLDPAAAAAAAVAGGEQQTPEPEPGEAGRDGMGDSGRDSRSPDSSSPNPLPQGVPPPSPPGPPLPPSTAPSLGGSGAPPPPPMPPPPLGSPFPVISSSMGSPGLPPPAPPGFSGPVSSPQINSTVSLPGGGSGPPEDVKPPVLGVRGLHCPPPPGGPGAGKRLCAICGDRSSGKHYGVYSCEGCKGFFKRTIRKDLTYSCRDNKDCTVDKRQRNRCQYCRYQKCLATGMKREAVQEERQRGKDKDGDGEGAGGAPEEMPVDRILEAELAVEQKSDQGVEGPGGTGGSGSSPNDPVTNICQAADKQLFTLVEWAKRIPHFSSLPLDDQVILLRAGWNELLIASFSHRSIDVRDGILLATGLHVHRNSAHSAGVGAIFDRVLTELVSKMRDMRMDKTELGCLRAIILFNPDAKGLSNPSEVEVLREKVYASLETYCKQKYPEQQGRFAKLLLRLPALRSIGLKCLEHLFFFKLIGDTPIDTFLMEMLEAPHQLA
Sequence of Retinoic acid receptor RXR-alpha (Homo sapiens) (P19793 whole entry, looked up, the tested form may be a part): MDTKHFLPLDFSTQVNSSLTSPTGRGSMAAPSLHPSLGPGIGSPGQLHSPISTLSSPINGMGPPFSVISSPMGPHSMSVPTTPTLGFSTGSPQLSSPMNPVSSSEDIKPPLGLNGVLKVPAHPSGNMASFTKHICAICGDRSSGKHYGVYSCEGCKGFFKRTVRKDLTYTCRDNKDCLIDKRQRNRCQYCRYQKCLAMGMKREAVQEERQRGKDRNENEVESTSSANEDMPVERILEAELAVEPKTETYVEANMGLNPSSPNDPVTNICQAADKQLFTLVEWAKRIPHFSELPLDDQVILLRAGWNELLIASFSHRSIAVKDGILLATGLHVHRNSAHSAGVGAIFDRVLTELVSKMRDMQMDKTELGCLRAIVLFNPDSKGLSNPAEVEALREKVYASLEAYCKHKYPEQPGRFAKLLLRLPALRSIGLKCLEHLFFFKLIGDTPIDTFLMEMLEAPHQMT
Sequence of human Vitamin D Receptor (VDR), VDR (gene 7421) (P11473 whole entry, looked up, the tested form may be a part): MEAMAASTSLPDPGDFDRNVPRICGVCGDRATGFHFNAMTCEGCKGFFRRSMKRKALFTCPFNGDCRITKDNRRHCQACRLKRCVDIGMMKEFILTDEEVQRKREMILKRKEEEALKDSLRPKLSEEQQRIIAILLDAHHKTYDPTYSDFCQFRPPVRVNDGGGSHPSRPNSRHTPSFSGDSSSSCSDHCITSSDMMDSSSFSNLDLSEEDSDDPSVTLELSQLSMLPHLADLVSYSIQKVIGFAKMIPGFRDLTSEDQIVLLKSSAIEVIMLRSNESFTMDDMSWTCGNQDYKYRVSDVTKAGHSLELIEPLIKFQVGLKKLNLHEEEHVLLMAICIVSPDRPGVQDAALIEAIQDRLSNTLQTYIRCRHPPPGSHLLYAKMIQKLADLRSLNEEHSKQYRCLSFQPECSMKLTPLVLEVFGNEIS
Sequence of E-selectin (Homo sapiens) (P16581 whole entry, looked up): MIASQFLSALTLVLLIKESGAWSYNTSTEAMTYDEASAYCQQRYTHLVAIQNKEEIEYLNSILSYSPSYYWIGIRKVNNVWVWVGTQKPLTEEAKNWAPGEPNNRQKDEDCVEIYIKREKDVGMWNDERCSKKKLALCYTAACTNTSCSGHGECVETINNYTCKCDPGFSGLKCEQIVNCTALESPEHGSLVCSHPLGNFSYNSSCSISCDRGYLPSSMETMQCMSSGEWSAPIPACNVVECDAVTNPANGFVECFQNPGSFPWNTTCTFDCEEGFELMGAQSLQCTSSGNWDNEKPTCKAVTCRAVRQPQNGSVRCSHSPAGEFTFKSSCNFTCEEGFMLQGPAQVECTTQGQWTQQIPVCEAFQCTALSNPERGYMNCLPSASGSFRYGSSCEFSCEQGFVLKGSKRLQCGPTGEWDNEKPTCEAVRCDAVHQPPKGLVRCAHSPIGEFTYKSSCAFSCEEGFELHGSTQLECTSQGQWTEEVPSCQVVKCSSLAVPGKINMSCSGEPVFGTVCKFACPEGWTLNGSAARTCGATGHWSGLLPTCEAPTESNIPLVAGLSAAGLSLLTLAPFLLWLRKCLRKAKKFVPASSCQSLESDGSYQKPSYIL
Sequence of human Thyroid Receptor alpha (THRa1), THRA (gene 7067) (P10827 whole entry, looked up, the tested form may be a part): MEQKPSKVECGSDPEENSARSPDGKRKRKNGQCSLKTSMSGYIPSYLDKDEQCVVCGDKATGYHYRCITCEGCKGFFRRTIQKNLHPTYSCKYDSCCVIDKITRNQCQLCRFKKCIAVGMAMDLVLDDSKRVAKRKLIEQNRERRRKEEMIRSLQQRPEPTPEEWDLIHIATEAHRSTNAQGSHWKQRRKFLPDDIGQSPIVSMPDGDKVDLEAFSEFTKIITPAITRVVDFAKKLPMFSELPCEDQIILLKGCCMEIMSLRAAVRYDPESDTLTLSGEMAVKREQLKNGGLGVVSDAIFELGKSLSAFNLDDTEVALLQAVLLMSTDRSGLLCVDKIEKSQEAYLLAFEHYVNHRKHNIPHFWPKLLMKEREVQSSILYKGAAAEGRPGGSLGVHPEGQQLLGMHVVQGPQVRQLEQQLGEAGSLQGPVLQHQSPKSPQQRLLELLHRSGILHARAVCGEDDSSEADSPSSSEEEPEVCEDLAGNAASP

With `CN(C)C(=O)NC1(c2ccccc2)CCN(CC[C@@]2(c3ccc(F)c(F)c3)CN(C(=O)c3ccccc3)CCO2)CC1`, the result in test [1], in test [2], in test [3], in test [4], in test [5] and in test [6] was inactive. The outcome in [7], in [8], in [9], in [10], in test [11] and in test [12] was inactive. In addition, the result in test [13], in test [14], in test [15], in test [16] and in test [17] was inactive.
By AC50 is commonly meant the concentration giving half of the maximal activity seen. Regarding `C=CCc1ccc(OC)c(OC)c1`, the call in [1], in test [2], in test [3], in test [4], in test [5] and in test [6] was inactive. Further, the outcome in test [7], in test [8], in test [9], in test [10], in test [11] and in test [12] was inactive. The result in [13], in test [14], in test [15], in test [16] and in test [17] was inactive. The AC50 in test [18] is 65.4 µM (active).
As for `CCCCCCC(C=O)=Cc1ccccc1`, the molecule was classed as inactive in test [1], in test [3], in test [5], in [8], in [10] and in [14]. Further, the outcome in [15], in [16] and in [17] was inactive. For the same molecule, the half-maximal activity concentration (AC50) in test [18] is 65.6 µM (active) and 39.1 µM (active); in [2] it was 37.7 µM (active); in [4], 35 µM (active); in [6], 30.1 µM (active); in test [7], 36.3 µM (active); in test [9] it was 31 µM (active). For the same molecule, the AC50 in test [11] was 37.5 µM (active); in test [12] it was 31.1 µM (active); in test [13], 31.8 µM (active).
`O=C1NC(=O)C(c2ccccc2)(c2ccccc2)N1`: the outcome in [1], in test [2], in test [3], in [4], in [5] and in test [19] was inactive. For the same molecule, the result in test [6], in test [7], in test [9], in [11], in test [12] and in [13] was inactive. The result in test [14], in test [15], in test [16] and in test [17] was inactive.
Regarding `CC(=O)OCC(COC(C)=O)OC(C)=O`, the outcome in test [1], in test [20], in test [2], in test [3], in test [4] and in test [5] was inactive. Besides, the outcome in [6], in [7], in test [8], in test [9], in test [10] and in test [11] was inactive. Moreover, the result in test [12], in [13], in test [14], in [15], in [16] and in test [17] was inactive.
On to `NC=O`, for which the result in [18], in [20], in test [2], in test [3], in test [4] and in test [5] was inactive. Also, the result in test [6], in [7], in test [8], in test [9], in [10] and in test [11] was inactive. The result in test [12], in [13], in test [14], in test [15], in [16] and in [17] was inactive.
